In PubChem BioAssay (EPA / NIEHS) one finds outcome and AC50 data, which are given here for 13 compounds.

The structures appear in SMILES notation. The source made the active and inactive calls. Rule for the calls: active = hit-call score of the fitted dose curve at least 0.9, where 1 is the maximum; inactive = score below 0.9.

The nature of the experiment: APR_HepG2_CellCycleArrest_24hr: Apredica 24-hour HepG2 Assay for Cell Cycle Arrest (AID 2282905).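 Note: cell cycle arrest scored as ratio of 2N to 4N nuclear DNA content.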 As to conditions: imaging, actives raise or lower the signal. Here is the method: APR_HepG2_24hr is a cell-based, multiplexed-readout assay that uses HepG2, a human liver cell line, with measurements taken at 24 hours after chemical dosing in a 384-well plate.APR_HepG2_CellCycleArrest_24hr is one of 10 assay component(s) measured or calculated from the APR_HepG2_24hr assay. It is designed to make measurements of cell phenotype, a form of morphology reporter, as detected with fluorescence intensity signals by HCS Fluorescent Imaging technology.Data from the assay component APR_HepG2_CellCycleArrest_24hr was analyzed into 1 assay endpoint. This assay endpoint, APR_HepG2_CellCycleArrest_24hr, was analyzed with bidirectional fitting relative to DMSO as the negative control and baseline of activity. Using a type of morphology reporter, measures of all nuclear dna for gain or loss-of-signal activity can be used to understand the signaling at the pathway-level as they relate to the gene . Furthermore, this assay endpoint can be referred to as a primary readout, because this assay has produced multiple assay endpoints where this one serves a signaling function. To generalize the intended target to other relatable targets, this assay endpoint is annotated to the cell cycle intended target family, where the subfamily is arrest.
Cells were treated with dimethyl sulfoxide (DMSO) as a solvent control at a final concentration of 0.5% v/v or with compounds in DMSO with a resulting final DMSO concentration of 0.5% v/v. Compound treatment was done at concentrations of 0.39, 0.78, 1.56, 3.12, 6.24, 12.5, 25, 50, 100, and 200 uM in duplicate on each plate. Cells were treated with compounds for 1, 24, or 72 hr. Carbonyl […] m-chloro-phenylhydrazone (CCCP) and taxol were used as positive controls for mitochondrial function and cytoskeletal stability, respectively; DMSO served as the negative control for this experiment. Cells were fixed by the direct addition of 50 uL formaldehyde in Hank's Balanced Salt Solution (HBSS) to a final concentration of 3.7%. After incubation in the fixation medium for 30 min at room temperature (293-298 K), cells were rinsed twice with HBSS and treated with cell permeabilization buffer (16 uL of 0.5% Triton X-100) for 10 min at room temperature (293-298 K) before labeling. For mitochondrial membrane potential and mitochondrial measurements, pre-fixed cells were incubated with 50 uL of MitoTracker Red CMXRos (Invitrogen) at a concentration of 250 nM for 30 min before fixation. In the remaining cases, post-fixed cells were labeled by incubation with a multiplexed mixture of primary antibodies in HBSS for 60 min at room temperature (293-298 K) to detect immunoreactivity of c-Jun (1:500), phospho-histone H3 (1:100), phospho-histone H2A.x (1:200), p53 (1:400), alpha-tubulin (1:200) and Hoechst 33342 (2 ug/mL). Cells were labeled for multiplexed imaging on two separate plates: a) Hoechst 33342, MitoTracker Red, phospho-histone H3, and alpha-tubulin, and b) Hoechst 33342, phospho-histone H2A.x, and c-Jun. A final rinse with HBSS (50 uL) was performed before analysis. The primary and secondary antibodies for the proteins were phospho-histone H3 (rabbit anti-phospho-histone H3 and FITC-donkey anti-rabbit IgG), phospho-histone H2A.x (mouse anti-phospho-histone H2A.x and FITC-donkey anti-mouse IgG), c-Jun (rabbit anti-phospho-c-Jun and Cy3-donkey anti-rabbit IgG), p53 (sheep anti-p53 and Cy5-donkey anti-sheep IgG), alpha-tubulin (mouse anti-alpha-tubulin and Cy5-donkey anti-mouse IgG). These antibodies are available as the CellCiphr HepG2 assay kit (Millipore).Digital images of each well were captured using a Cellomics ArrayScan VTI (Thermo Scientific Cellomics) (0.8 NA objective, 0.63x optical coupler, and XF-93 filter set) at 20x magnification. The images were acquired using the autofocus feature of the ArrayScan instrument, which entails the following steps. First, the camera focuses on channel 1 (Hoechst 33342), where nuclei are identified. Second, a Z offset of 1 um is used for capturing mitochondria (MitoTracker Red). […]
For `Clc1cccc(Cl)c1Cl`, the compound was classed as inactive.

As for `CC(C)O.CC(C)O.OCCN(CCO)CCO.OCCN(CCO)CCO.[Ti]`, the compound was classed as inactive.

Regarding `OCCN(CCO)CCO`, the outcome was inactive.

Turning to `Cc1cc(C)cc(C)c1`, the compound was called inactive.

With `COc1ccccc1N`, the compound was classed as inactive.

As for `O=C(N[C@H]1CN2CCC1CC2)c1ccc2c(c1)OCCO2`, the compound was called inactive.

`O=C(O)C1(c2ccc3c(c2)OC[C@H](Cc2ccc(-c4ccccc4)cc2)[C@H]3O)CCCC1`: the compound was classed as inactive.

Consider `CC(C)(C)c1ccccc1O`, for which the call was inactive.

As to `Oc1cc(Cl)c(Cl)cc1Cl`, the AC50 was 35.7 µM (active).

As to `CN(C)C(=S)S`, the AC50 is 19.8 µM (active).

With `Clc1cccc(Cl)c1`, the compound was called inactive.

In the case of `CCCCCCCCCCCCc1cccc(S(=O)(=O)O)c1`, the outcome was inactive.

With `N#Cc1cccnc1`, the compound was classed as inactive.
